Consider five compounds from PubChem BioAssay.

Experiment [1] is described as follows: optical density shifts of acrAB sulA E. coli – strain DRC41, OD650, 48 h, E. coli filamentation inducer project, primary screen (AID 1152).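 Note: E. coli MC1000 strain DRC41 lacking acrAB efflux pump and sulA.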 The following applies: higher = more signal, called active from +8 up or from −8 down.
Experiment [2] can be described thus: probe aLefty1 binding on compound microarray – biochemical, small-molecule microarray, 635/667 nm fluorescence, primary screen (AID 1153).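 Note: score merges spot fluorescence with signal-to-noise ratio from the scanned slide images.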 Particulars: higher = more signal.
A short description of experiment [3]: plasmodial surface anion channel blockers, osmotic lysis – cell-based, P. falciparum Indochina, OD700, 1 h, primary screen (AID 1154). The following applies: P. falciparum Indochina infected RBC osmotic lysis, higher = more signal, called active from +8 up or from −8 down.
Experiment [4] is described as follows: plasmodial surface anion channel blockers, osmotic lysis – cell-based, P. falciparum Indochina, OD700, 2 h, primary screen (AID 1155).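 Note: lysis reports solute entry through the parasite surface anion channel PSAC.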 Particulars: P. falciparum Indochina infected erythrocytes, higher = more signal, called active from +8 up or from −8 down.
Experiment [5] in a line: changes in parasitized red cell lysis, either direction – P. falciparum Indochina, OD700, 3 h, PSAC antagonist project, primary screen (AID 1156). Particulars: P. falciparum-infected erythrocytes, osmotic lysis, higher = more signal, called active from +8 up or from −8 down.
The nature of experiment [6]: plasmodial surface anion channel blockers, osmotic lysis – cell-based, P. falciparum Indochina, OD700, 18 h, primary screen (AID 1157). Particulars: P. falciparum Indochina infected erythrocytes, osmotic lysis OD700, 18 h; higher = more signal, called active from +8 up or from −8 down.
Experiment [7] is described as follows: S6 kinase pathway phospho-S6 level changes – cell-based, A549, cytoblot, luminescence, serum-stimulated, primary screen (AID 1158).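 Note: serum-stimulated A549 lung adenocarcinoma cells; signal is phosphorylated S6 detected by cytoblot immunostaining with HRP secondary.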 Particulars: 5 h, higher = more signal.
Experiment [8] deals with NADPH oxidase 2 (Homo sapiens) (UniProt P04839). Briefly: compounds shifting NOX2 Amplex Red fluorescence – cell-based, HEK293-NOX2, PMA-stimulated, NOX inhibitor project, primary screen (AID 1159). Note: test concentration not given here. Particulars: 45 min, higher = more signal, called active from +8 up or from −8 down.
NADPH oxidase 2 (Homo sapiens), sequence (P04839 whole entry, looked up): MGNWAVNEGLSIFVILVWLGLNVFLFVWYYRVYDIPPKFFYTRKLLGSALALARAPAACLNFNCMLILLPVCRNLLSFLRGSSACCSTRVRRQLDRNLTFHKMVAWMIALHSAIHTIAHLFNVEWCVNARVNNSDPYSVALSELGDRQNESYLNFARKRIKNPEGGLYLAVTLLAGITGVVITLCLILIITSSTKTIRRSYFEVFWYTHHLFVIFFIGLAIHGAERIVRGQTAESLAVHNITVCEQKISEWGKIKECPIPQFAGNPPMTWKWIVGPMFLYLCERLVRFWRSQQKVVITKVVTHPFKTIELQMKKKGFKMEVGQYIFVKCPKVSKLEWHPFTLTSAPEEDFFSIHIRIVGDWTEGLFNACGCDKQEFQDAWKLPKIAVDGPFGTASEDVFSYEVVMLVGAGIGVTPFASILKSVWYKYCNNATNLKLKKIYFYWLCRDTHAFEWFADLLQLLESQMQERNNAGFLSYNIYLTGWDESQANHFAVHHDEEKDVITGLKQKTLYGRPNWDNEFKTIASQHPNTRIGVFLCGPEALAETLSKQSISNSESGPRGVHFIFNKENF
Experiment [9] deals with NADPH oxidase 4 (Homo sapiens) (UniProt Q9NPH5). Briefly: compounds shifting NOX4 Amplex Red fluorescence – cell-based, HEK293-NOX4, tetracycline-induced, NOX inhibitor project, primary screen (AID 1160). The following applies: HEK293-NOX4, Amplex Red H2O2 fluorescence, 45 min; higher = more signal, called active from +8 up or from −8 down.
NADPH oxidase 4 (Homo sapiens), sequence (Q9NPH5 whole entry, looked up): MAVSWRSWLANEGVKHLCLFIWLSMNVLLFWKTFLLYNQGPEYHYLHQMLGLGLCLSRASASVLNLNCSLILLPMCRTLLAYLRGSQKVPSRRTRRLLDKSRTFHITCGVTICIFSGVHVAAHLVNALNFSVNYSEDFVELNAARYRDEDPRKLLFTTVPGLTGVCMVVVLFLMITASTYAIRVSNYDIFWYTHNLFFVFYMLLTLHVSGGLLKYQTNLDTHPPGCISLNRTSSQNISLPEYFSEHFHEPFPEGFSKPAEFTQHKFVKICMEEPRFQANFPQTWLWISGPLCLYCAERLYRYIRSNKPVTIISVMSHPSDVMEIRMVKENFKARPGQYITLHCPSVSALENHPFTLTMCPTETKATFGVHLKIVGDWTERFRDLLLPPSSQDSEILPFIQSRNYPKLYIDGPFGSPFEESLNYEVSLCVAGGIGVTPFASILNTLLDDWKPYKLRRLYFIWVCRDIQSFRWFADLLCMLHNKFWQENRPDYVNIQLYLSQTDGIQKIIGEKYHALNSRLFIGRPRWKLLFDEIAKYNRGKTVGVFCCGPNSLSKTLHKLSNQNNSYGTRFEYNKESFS
Experiment [10] deals with NADPH oxidase 5 (Homo sapiens) (UniProt Q96PH1). Briefly: compounds shifting NOX5 Amplex Red fluorescence – cell-based, HEK293-NOX5, NOX inhibitor project, primary screen (AID 1161). Particulars: HEK293-NOX5, ionomycin, 45 min, higher = more signal.
NADPH oxidase 5 (Homo sapiens), sequence (Q96PH1 whole entry, looked up): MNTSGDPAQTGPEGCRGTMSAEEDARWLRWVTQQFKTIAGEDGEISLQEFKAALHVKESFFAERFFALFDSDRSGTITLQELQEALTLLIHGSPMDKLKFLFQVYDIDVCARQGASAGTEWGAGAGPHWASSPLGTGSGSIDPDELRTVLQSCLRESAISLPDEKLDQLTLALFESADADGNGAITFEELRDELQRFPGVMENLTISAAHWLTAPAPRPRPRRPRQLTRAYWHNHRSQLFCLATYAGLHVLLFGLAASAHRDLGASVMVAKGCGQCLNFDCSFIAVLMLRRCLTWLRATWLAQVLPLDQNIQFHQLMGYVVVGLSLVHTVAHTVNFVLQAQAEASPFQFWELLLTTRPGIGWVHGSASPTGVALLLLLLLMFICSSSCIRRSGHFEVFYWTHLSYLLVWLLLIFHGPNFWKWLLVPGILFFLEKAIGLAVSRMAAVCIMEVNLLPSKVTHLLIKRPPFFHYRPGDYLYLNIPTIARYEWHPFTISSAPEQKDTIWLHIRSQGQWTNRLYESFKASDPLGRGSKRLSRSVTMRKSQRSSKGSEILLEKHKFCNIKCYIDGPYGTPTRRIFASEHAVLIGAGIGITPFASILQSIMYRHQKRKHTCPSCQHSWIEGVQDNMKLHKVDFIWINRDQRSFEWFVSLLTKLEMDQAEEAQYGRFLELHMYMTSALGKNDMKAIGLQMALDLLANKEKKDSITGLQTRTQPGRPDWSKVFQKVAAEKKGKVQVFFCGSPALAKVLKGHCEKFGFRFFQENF
Experiment [11] in a line: compound effects on lung adenocarcinoma cell viability – A549, calcein-AM fluorescence, 48 h, basal, profiling panel (AID 1162). Note: test concentration not given here. Particulars: higher = more signal.
Experiment [12] can be described thus: compound effects on differentiated 3T3-L1 adipocyte viability – cell-based, 3T3-L1 adipocytes, calcein-AM fluorescence, 48 h, basal, profiling panel (AID 1163). Note: test concentration not given here. The following applies: 3T3-L1 adipocytes viability, higher = more signal.
Experiment [13] is described as follows: compound effects on hepatocellular carcinoma cell viability – HepG2, calcein-AM fluorescence, 48 h, basal, profiling panel (AID 1164). Note: test concentration not given here. The following applies: higher = more signal.
Experiment [14] in a line: compound effects on multiple myeloma cell viability – MM1S, calcein-AM fluorescence, 48 h, basal, profiling panel (AID 1165).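 Note: viability of MM1S multiple myeloma cells under basal unstimulated conditions; test concentration not given here.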 The following applies: higher = more signal.
Experiment [15] in a line: calcein-AM signal in unstimulated myeloma cells – cell-based, calcein-AM fluorescence, 48 h, PK04 Diversity Set, profiling panel (AID 1166).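 Note: cells grown under basal conditions without added stimulus; test concentration not given here.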 The following applies: RPMI8226 myeloma viability, higher = more signal.
Experiment [16] is described as follows: JC-1 mitochondrial signal, unstimulated HepG2 cells – cell-based, JC-1 fluorescence, 24 h, 100 nL compound, profiling panel (AID 1167). Note: test concentration not given here. Particulars: HepG2 mitochondrial potential, higher = more signal.
Experiment [17] can be described thus: JC-1 mitochondrial signal, unstimulated adipocytes – cell-based, JC-1 fluorescence, 3T3-L1 adipocytes, 24 h, 100 nL compound, profiling panel (AID 1168). Note: test concentration not given here. The following applies: JC-1 mitochondrial fluorescence, higher = more signal, called active from +8 up or from −8 down.
Experiment [18] in a line: JC-1 mitochondrial signal, unstimulated myeloma cells – cell-based, JC-1 fluorescence, RPMI8226, 24 h, 100 nL compound, profiling panel (AID 1169). Note: test concentration not given here. Particulars: JC-1 mitochondrial potential fluorescence, higher = more signal.
The nature of experiment [19]: JC-1 mitochondrial signal, unstimulated MM1S myeloma – cell-based, JC-1 fluorescence, 24 h, 100 nL compound, profiling panel (AID 1170). Note: test concentration not given here. Particulars: MM1S mitochondrial potential, higher = more signal.
Experiment [20] in a line: resazurin metabolic signal in A549 cells – cell-based, resazurin fluorescence, 24 h, PK04 Diversity Set, profiling panel (AID 1171). Note: test concentration not given here. Particulars: A549 viability, higher = more signal, called active from +8 up or from −8 down.

SMILES strings stand for the structures. Calls of active or inactive are those of the source.

On to `CCc1cc2c(nc1CC)CCN(CCC(C)=NO[C@@H](C)c1cn([C@H](CO)Cc3ccccc3)nn1)C2`, for which the z-score in [1] was 0.0933 (inactive); in [3], 4.48 (inactive); in experiment [4], 0.586 (inactive); in [5], -0.0919 (inactive); in [6], 0.49 (inactive); in [7] it was 0.434. In addition, the z-score in experiment [8] is -1.4 (inactive); in experiment [9], 0.033 (inactive); in [10], 0.858; in experiment [11], 0.669; in experiment [12] it was 0.367; in experiment [13], 1.8. For the same compound, the z-score in experiment [14] is 0.73; in experiment [15] it was 0.18; in experiment [16], 2.44; in experiment [17], 0.254 (inactive); in experiment [18] it was -0.279; in experiment [19] it was -0.525. Also, the z-score in experiment [20] was 0.0367 (inactive). Further, in [2], the composite z-score is -0.0011.

As to `C[C@H]1COC(=O)[C@@H]2CCCN2C(=O)[C@@H](C)COC(=O)[C@H](Cc2ccccc2)NC1=O`, the z-score was -0.0891 (inactive) in [1]; 0.115 (inactive) in experiment [3]; -0.29 (inactive) in [4]; 0.968 (inactive) in experiment [5]; 0.22 (inactive) in experiment [6]; 0.413 in [7]. The z-score in [8] is -0.45 (inactive); in [9], -0.114 (inactive); in experiment [10], -0.272; in experiment [11] it was -0.398; in experiment [12] it was -0.501; in experiment [13], -0.501. The z-score in experiment [14] was 0.119; in experiment [15], -0.364; in experiment [16], 0.278; in experiment [17], -0.906 (inactive); in experiment [18], -0.287; in [19] it was -0.825. Also, in experiment [20], the z-score is 0.264 (inactive). The composite z-score in [2] is -0.394.

For `CCOC(=O)[C@H](CC(C)C)NC(=O)CCC1CC(OC(=O)NCc2cccc3ccccc23)CC2(CCCC(COC(=O)NCCc3ccc(Cl)cc3)O2)O1` (stereo not given in full), the z-score in experiment [1] is 0.692 (inactive); in experiment [3] it was 3.31 (inactive); in experiment [4] it was 0.0962 (inactive); in experiment [5], -0.837 (inactive); in experiment [6], -0.466 (inactive); in experiment [7], 0.367. The z-score in experiment [8] is 0.274 (inactive); in experiment [9], 0.623 (inactive); in [10] it was 1.24; in [11], -0.539; in experiment [12], -0.23; in experiment [13] it was -0.0607. For the same compound, the z-score in experiment [14] is -3.16; in experiment [15], 0.403; in experiment [16], 0.326; in experiment [17], 1.03 (inactive); in experiment [18], -0.436; in experiment [19] it was -1.86. In experiment [20], the z-score was 0.384 (inactive). For the same compound, the composite z-score in experiment [2] is -0.14.

`CC(C)=CCCC(C)=CCON=C1C[C@@H](O)[C@@H](O)[C@@H]2[C@@H]3C(=O)N(c4ccc(F)cc4F)C(=O)[C@@H]3CC[C@@H]12`: the z-score in experiment [1] was 0.217 (inactive); in [3] it was 4.44 (inactive); in [4], 1.21 (inactive); in [5] it was 2.06 (inactive); in [6], 1.07 (inactive); in experiment [7], -0.718. In addition, the z-score in [8] was -0.333 (inactive); in experiment [9] it was -0.0951 (inactive); in experiment [10] it was 0.0854; in experiment [11], -1.34; in experiment [12], 0.425; in experiment [13] it was -0.354. Besides, the z-score is -0.586 in [14]; -1.47 in experiment [15]; 0.208 in experiment [16]; -1.28 (inactive) in experiment [17]; -0.163 in [18]; -0.356 in experiment [19]. Besides, the z-score in experiment [20] is -0.179 (inactive). For the same compound, in experiment [2], the composite z-score came out at 0.0999.

Take `CC(=O)OC[C@H]1O[C@H](CCON=C2[C@H]3CCn4c(=O)n(-c5ccccc5)c(=O)n4[C@H]3[C@H](O)[C@@H]3O[C@H]23)C=C[C@@H]1OC(C)=O`: the z-score in experiment [1] is 0.0711 (inactive); in experiment [3], 0.553 (inactive); in experiment [4], 0.0612 (inactive); in experiment [5], -0.192 (inactive); in experiment [6], 0.269 (inactive); in experiment [7], -0.84. In addition, the z-score is -0.564 (inactive) in [8]; 0.0641 (inactive) in experiment [9]; -0.0303 in [10]; 0.0488 in experiment [11]; -1.08 in experiment [12]; 0.254 in [13]. For the same compound, the z-score in [14] was -0.775; in [15], -0.645; in [16], -0.58; in experiment [17] it was -0.91 (inactive); in experiment [18] it was 0.602; in experiment [19] it was -0.876. Besides, in experiment [20], the z-score was -0.862 (inactive). Moreover, in experiment [2], the composite z-score is 0.637.
